Data reported in PubChem BioAssay (EPA / NIEHS).
Active and inactive are the calls of the source. How the source made its calls: active means hit-call score of the fitted dose curve at least 0.9, where 1 is the maximum; inactive means score below 0.9.

Tests used:
[1] = read-out: Thrombomodulin, THBD (gene 7056); assay: BSK_CASM3C_Thrombomodulin: BioMAP Diversity Plus: CASM3C Assay for Thrombomodulin Biomarker Activity (AID 2283051); conditions: primary human coronary artery smooth muscle cells; actives raise or lower the signal;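 further: thrombomodulin protein level measured by ELISA 24 h after dosing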
[2] = read-out: Tissue Factor, F3 (gene 2152); assay: BSK_CASM3C_TissueFactor: BioMAP Diversity Plus: CASM3C Assay for Tissue Factor Biomarker Activity (AID 2283052); conditions: primary human coronary artery smooth muscle cells; actives raise or lower the signal;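 further: cell surface tissue factor protein level read by ELISA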
[3] = read-out: Interferon-gamma inducible Protein 10 (IP10), CXCL10 (gene 3627); assay: BSK_hDFCGF_IP10: BioMAP Diversity Plus: hDFCGF Assay for Interferon-gamma inducible Protein 10 (IP10) Biomarker Activity (AID 2283053); conditions: primary human foreskin fibroblasts; actives raise or lower the signal
Procedure, shortened: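 Cells: human dermal foreskin fibroblasts. Exposure: 24 h post-dosing. Detection: IP-10 ELISA, with values expressed against DMSO controls and fitted in both directions.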

[4] = read-out: Urokinase-type plasminogen activator receptor (uPAR), PLAUR (gene 5329); assay: BSK_CASM3C_uPAR: BioMAP Diversity Plus: CASM3C Assay for Urokinase-type plasminogen activator receptor (uPAR) Biomarker Activity (AID 2283054); conditions: primary human coronary artery smooth muscle cells; actives raise or lower the signal;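 further: cell-surface uPAR protein level quantified by ELISA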
[5] = read-out: Vascular cell adhesion molecule 1 (VCAM1), VCAM1 (gene 7412); assay: BSK_CASM3C_VCAM1: BioMAP Diversity Plus: CASM3C Assay for Vascular cell adhesion molecule 1 (VCAM1) Biomarker Activity (AID 2283055); conditions: primary human coronary artery smooth muscle cells; actives raise or lower the signal;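 further: VCAM-1 protein level quantified by ELISA on the cells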
[6] = read-out: Collagen III, COL3A1 (gene 1281); assay: BSK_hDFCGF_CollagenIII: BioMAP Diversity Plus: hDFCGF Assay for Collagen III Biomarker Activity (AID 2283056); conditions: primary human foreskin fibroblasts; actives raise or lower the signal
Procedure, shortened: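 ELISA read-out of collagen III from human skin fibroblast cultures sampled 24 h post-dosing. Values were derived by bidirectional fitting relative to the DMSO vehicle control.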

[7] = read-out: Epidermal growth factor receptor (EGFR), EGFR (gene 1956); assay: BSK_hDFCGF_EGFR: BioMAP Diversity Plus: hDFCGF Assay for Epidermal growth factor receptor (EGFR) Biomarker Activity (AID 2283057); conditions: primary human foreskin fibroblasts; actives raise or lower the signal
Procedure, shortened: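 Dosing human primary skin fibroblasts, then measuring surface EGFR by ELISA at 24 h, gives the endpoint; gains and losses relative to DMSO were fitted in both directions.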

[8] = read-out: Interleukin-8 (IL8), CXCL8 (gene 3576); assay: BSK_hDFCGF_IL8: BioMAP Diversity Plus: hDFCGF Assay for Interleukin-8 (IL8) Biomarker Activity (AID 2283058); conditions: primary human foreskin fibroblasts; actives raise or lower the signal
Procedure, shortened: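 Cells used are human skin primary fibroblasts. Chemical is added, cultures run 24 h, then IL-8 is quantified by ELISA, and gain or loss versus DMSO control is fitted in both directions.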

[9] = BSK_hDFCGF_Proliferation: Cell Proliferation Assessment in the BioMAP Diversity Plus: hDFCGF Assay (AID 2283059); conditions: primary human foreskin fibroblasts;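 further: curves fitted for both rise and fall of signal versus DMSO baseline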
Procedure, shortened: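 Sub-confluent human foreskin fibroblast cultures receive test chemical […]. Relative cell number is quantified by sulforhodamine B staining (0.1%, after 10% TCA fixation) at 560 nm, with bidirectional fitting referenced to DMSO.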

[10] = read-out: Macrophage colony-stimulating factor (MCSF), CSF1 (gene 1435); assay: BSK_hDFCGF_MCSF: BioMAP Diversity Plus: hDFCGF Assay for Macrophage colony-stimulating factor (MCSF) Biomarker Activity (AID 2283060); conditions: primary human foreskin fibroblasts; actives raise or lower the signal
Procedure, shortened: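 Primary human foreskin fibroblasts dosed with chemical; 24 h later, M-CSF quantified by ELISA; curves fitted in both directions vs DMSO negative control.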

[11] = BSK_hDFCGF_SRB: Viability Assessment in the BioMAP Diversity Plus: hDFCGF Assay (AID 2283061); conditions: primary human foreskin fibroblasts;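 further: cells exposed to compound for 24 h before the read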
Procedure, shortened: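 Readout is SRB absorbance at 560 nm, reflecting total protein in parallel cultures of human foreskin fibroblasts harvested 24 h after chemical dosing. Activity was fitted bidirectionally relative to DMSO.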

[12] = read-out: TIMP metallopeptidase inhibitor 1 (TIMP1), TIMP1 (gene 7076); assay: BSK_hDFCGF_TIMP1: BioMAP Diversity Plus: hDFCGF Assay for TIMP metallopeptidase inhibitor 1 (TIMP1) Biomarker Activity (AID 2283062); conditions: primary human foreskin fibroblasts; actives raise or lower the signal
Procedure, shortened: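 Human skin fibroblasts (primary), hDFCGF system; compound exposure 24 h; TIMP-1 by ELISA; bidirectional fit vs DMSO negative control; overt cytotoxicity by SRB in parallel wells.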

[13] = read-out: Monokine induced gamma interferon (MIG), CXCL9 (gene 4283); assay: BSK_hDFCGF_MIG: BioMAP Diversity Plus: hDFCGF Assay for Monokine induced gamma interferon (MIG) Biomarker Activity (AID 2283063); conditions: primary human foreskin fibroblasts; actives raise or lower the signal
Procedure, shortened: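 Chemicals were added to primary human foreskin fibroblast cultures, which were sampled 24 h later. MIG levels were then quantified by ELISA and responses fitted in both directions relative to DMSO.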

[14] = read-out: Matrix Metallopeptidase 1 (MMP1), MMP1 (gene 4312); assay: BSK_hDFCGF_MMP1: BioMAP Diversity Plus: hDFCGF Assay for Matrix Metallopeptidase 1 (MMP1) Biomarker Activity (AID 2283064); conditions: primary human foreskin fibroblasts; actives raise or lower the signal
Procedure, shortened: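 Human foreskin fibroblasts exposed to chemical for 24 h; MMP1 detected by ELISA, with DMSO as baseline for bidirectional fitting.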

[15] = read-out: Vascular cell adhesion molecule 1 (VCAM1), VCAM1 (gene 7412); assay: BSK_hDFCGF_VCAM1: BioMAP Diversity Plus: hDFCGF Assay for Vascular cell adhesion molecule 1 (VCAM1) Biomarker Activity (AID 2283065); conditions: primary human foreskin fibroblasts; actives raise or lower the signal;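 on AC50: VCAM-1 protein level quantified by ELISA after 24 h chemical exposure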
Procedure, shortened: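 Human foreskin fibroblast primary cells, chemical exposure 24 h; VCAM-1 by ELISA; bidirectional fit, DMSO = negative control/baseline.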

[16] = read-out: Plasminogen activator inhibitor-1 (PAI1), SERPINE1 (gene 5054); assay: BSK_hDFCGF_PAI1: BioMAP Diversity Plus: hDFCGF Assay for Plasminogen activator inhibitor-1 (PAI1) Biomarker Activity (AID 2283066); conditions: primary human foreskin fibroblasts; actives raise or lower the signal
Procedure, shortened: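 Fibroblasts from human foreskin were treated with test chemical. After 24 h, PAI-1 was measured by ELISA. Activity was fitted in both directions relative to DMSO.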

[17] = read-out: Intercellular Adhesion Molecule 1 (ICAM1), ICAM1 (gene 3383); assay: BSK_KF3CT_ICAM1: BioMAP Diversity Plus: KF3CT Assay for Intercellular Adhesion Molecule 1 (ICAM1) Biomarker Activity (AID 2283067); conditions: primary human keratinocytes with fibroblasts; actives raise or lower the signal
Procedure, shortened: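 ICAM-1 levels are measured by ELISA 24 h after dosing a primary human co-culture of keratinocytes and foreskin fibroblasts. Activity in either direction is fitted relative to DMSO vehicle.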

[18] = read-out: Interferon-gamma inducible Protein 10 (IP10), CXCL10 (gene 3627); assay: BSK_KF3CT_IP10: BioMAP Diversity Plus: KF3CT Assay for Interferon-gamma inducible Protein 10 (IP10) Biomarker Activity (AID 2283068); conditions: primary human keratinocytes with fibroblasts; actives raise or lower the signal
Procedure, shortened: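 ELISA read-out of IP-10 after 24 h chemical dosing of human skin primary co-culture (keratinocytes, foreskin fibroblasts). Gain or loss of signal relative to DMSO, bidirectional curve fit.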

[19] = BSK_KF3CT_SRB: Viability Assessment in the BioMAP Diversity Plus: KF3CT Assay (AID 2283069); conditions: primary human keratinocytes with fibroblasts;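 further: read 24 h after compound addition; fitted for both signal gain and loss against DMSO baseline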
Procedure, shortened: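 Overt cytotoxicity is assessed as total protein by sulforhodamine B staining in parallel human skin co-cultures at 24 h after dosing. DMSO serves as negative control and baseline.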

[20] = read-out: Interleukin-1 alpha (IL1a), IL1A (gene 3552); assay: BSK_KF3CT_IL1a: BioMAP Diversity Plus: KF3CT Assay for Interleukin-1 alpha (IL1a) Biomarker Activity (AID 2283070); conditions: primary human keratinocytes with fibroblasts; actives raise or lower the signal
Procedure, shortened: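 Readout is IL-1a level by ELISA, compared bidirectionally with DMSO as baseline. Cells: human keratinocytes co-cultured with foreskin fibroblasts, harvested 24 h post-dose.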

Measured: AC50

Cc1ccc2oc(CN(Cc3ccccc3)C(=O)Nc3c(F)cc(F)cc3F)c(-c3ccc(Cl)cc3)c2c1
inactive: [1] | [2] | [4] | [5] | [6] | [7] | [8] | [9] | [10] | [11] | [12] | [13] | [14] | [15] | [17] | [18] | [19] | [20]
active: [3] 5.68 µM | [16] 0.999 µM

COc1cc(C(=O)NC2CCN(C)CC2)ccc1Nc1ncc2c(n1)N(C1CCCC1)CC(F)(F)C(=O)N2C
inactive: [1] | [7] | [12]
active: [2] 14.2 µM | [3] 11.9 µM | [4] 24.2 µM | [5] 14.1 µM | [6] 19 µM | [8] 23.8 µM | [9] 4.95 µM | [10] 14.9 µM | [11] 16 µM | [13] 6.25 µM | [14] 18.6 µM | [15] 2.79 µM | [16] 12.2 µM | [17] 18.6 µM | [18] 32.3 µM | [19] 30.8 µM | [20] 7.74 µM

CN1C(=O)N(c2ccccc2Br)Cc2cnc(Nc3ccc4c(c3)OCC(CO)O4)nc21 (stereo unspecified)
active: [2] 0.952 µM | [3] 21.3 µM | [4] 13.6 µM | [8] 16.1 µM | [9] 11.9 µM | [10] 20.4 µM | [11] 19 µM | [12] 6.79 µM | [13] 22.2 µM | [14] 9.31 µM | [15] 34.1 µM | [16] 3.21 µM | [18] 21.6 µM | [19] 16.2 µM | [20] 10.4 µM
inactive: [1] | [5] | [6] | [7] | [17]

CCN(Cc1cccnc1)C(=O)c1cccc(Cl)c1[C@]1(C)C(=O)N(Cc2ccc(OC)cc2OC)c2ccc(Cl)cc21
active: [3] 7.05 µM | [5] 5.43 µM | [7] 5.95 µM | [9] 5.1 µM | [10] 5.49 µM | [14] 5.9 µM | [16] 9.31 µM | [18] 22.3 µM
inactive: [1] | [2] | [4] | [6] | [8] | [11] | [12] | [13] | [15] | [17] | [19]

CCCOC(=O)c1cc(O)c(O)c(O)c1
inactive: [1] | [2] | [4] | [5] | [6] | [7] | [8] | [10] | [11] | [12] | [14] | [15] | [16] | [17] | [18] | [19]
active: [3] 20 µM | [9] 8.01 µM | [13] 10.8 µM

CC(C)(c1cc(Br)c(O)c(Br)c1)c1cc(Br)c(O)c(Br)c1
active: [1] 25 µM | [2] 31.7 µM | [3] 6.23 µM | [4] 31.2 µM | [5] 29.3 µM | [6] 3.85 µM | [8] 11.5 µM | [9] 3.94 µM | [10] 7.47 µM | [11] 5.8 µM | [12] 6.42 µM | [13] 7.65 µM | [14] 6.31 µM | [15] 5.94 µM | [16] 5.46 µM | [17] 4.85 µM | [18] 2.53 µM | [19] 5.11 µM
inactive: [7]

Cc1ncc(CO)c(CO)c1O
inactive: [1] | [2] | [3] | [4] | [5] | [6] | [7] | [8] | [9] | [10] | [11] | [12] | [13] | [14] | [15] | [16] | [17] | [18] | [19]

O=C(Nc1ccc(Cl)cc1)Nc1ccc(Cl)c(Cl)c1
inactive: [1] | [5] | [8] | [12] | [17] | [18] | [19]
active: [2] 9.41 µM | [3] 0.148 µM | [4] 9.76 µM | [6] 0.148 µM | [7] 1 µM | [9] 0.477 µM | [10] 0.284 µM | [13] 0.148 µM | [14] 0.242 µM | [15] 0.47 µM | [16] 0.7 µM

CCCCCCCCOc1ccc(C(=O)c2ccccc2)c(O)c1
active: [9] 20 µM
inactive: [1] | [2] | [3] | [4] | [5] | [6] | [7] | [8] | [10] | [12] | [13] | [14] | [15] | [16] | [17] | [18] | [19]

CCN(CC)C(=O)c1cc(S(=O)(=O)Cc2ccccc2)c(N2CCC(c3ccccc3)CC2)cc1N(CC)CCN(C)C
active: [2] 29.8 µM | [4] 20.4 µM | [6] 4.27 µM | [9] 5.9 µM | [10] 18.7 µM | [16] 4.69 µM | [19] 28 µM
inactive: [1] | [3] | [5] | [7] | [8] | [11] | [12] | [13] | [14] | [15] | [17] | [18] | [20]

COCC(C)OCC(C)OCC(C)O (stereo unspecified)
inactive: [1] | [2] | [3] | [4] | [5] | [6] | [7] | [8] | [9] | [10] | [11] | [12] | [13] | [14] | [15] | [16] | [17] | [18] | [19]
